Measurements taken from the supplement of paper PMC6555819.

Test system: VDR:RXRa (NR concentration 270 nM, RXRa partner concentration 90 nM)
Test: PBM binding z-score (relative to random genomic background probes); higher = stronger binding; sequences stand for … in GC…GCGATTGACAGCGTAGAATGAAGG
Protocol: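 Protein-binding microarray (Agilent 4x180K custom design, double-stranded 60-nt probes: 5' GC cap, 34-nt variable region, 24-nt constant primer region; full probe sequence given). Purified or IVT nuclear receptor:RXRα heterodimers (3:1 NR:RXRα, mostly 270:90 nM) or homodimers were incubated for 1 h in PBS with 2% milk and no ligand, then detected with Alexa488 antibodies. Fluorescence from o1-orientation probes (~5 replicates averaged) was converted to z-scores against 500 random hg19 background probes. Variable regions are seed direct-repeat (DR0–DR5) sites, all their single-nucleotide variants and half-site ablations.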

Row | Sequence | PBM binding z-score
1 | TCGTGTAGGTTACCAATGGGGCATTCAGCTTTCT | 0.608
2 | CCTTACGGGTCACTCCACGTTATAGCATCGGAGT | 2.65
3 | TCTTGTAGATCGAGCAGGTTAAGAAAGCCTGAGT | -0.0222
4 | AGTTAAAGTTCACTAGGTAACGTAAGATTCAGCT | 3.64
5 | CCAGATAGGTGAAAGGTAACTCAGTCTGGTACGC | 0.921
6 | ACTAGTTGGTCAGCTGAAGTCACACACAATTCGG | -0.103
7 | ATATGTAAGTTATCGGGTCATTCAGTTTGCGCAT | 4.93
8 | CGTAGTTGGTCAGGAGGTCACACACCGGATATGA | 3.86
9 | TCTTGTAGACCAAAGGTTAAGAAAGCCGAAGCCT | 0.807
10 | ATCTCTAGGTAAAGATAGTTCAGTGGATGCAAAT | 0.451
11 | TCTGCTAGGTCCACGATGGTCAGCTAATCTGCTA | -0.304
12 | CCGACTGGGGAAGAAAGGTTACCATACCATCCGG | 0.522
13 | GGAACGAGGGCGAGTTGATAGCAGAGTTTGATGG | -0.000397
14 | CAAACTAGGTCACCGGAAGGTCAAAGACCGCATG | 5.76
15 | AGTCAAAGTTCAGGACGTGGTAACGTAAAGCACG | 2.12
16 | CCGACTGGTGCAAAGGTTACCATACTCAGTACGA | 1.74
17 | TAGCCTAGGTCAGATCGGGCCAGTATGCGCTATA | 0.446
18 | ACTAGCAGGCAAAGTTTGGGTCACTCAAACAAAG | 0.478
19 | CCGAGTAGGGTATGGGGCATTCAGGCAACGGTGA | -0.217
20 | CTACCAAGGTGACCAAGGTCGTTGATTACTATTC | 5.32

Row | Sequence | PBM binding z-score
21 | AGAATGAGGTTATTAACATCAGGGAATTGCGGTC | 1.31
22 | CCTTACGGGTCACTGACAGTTTATAGCATTTGGA | 4.21
23 | ATCTCTACGTAAAGATAGTTCAGTGAATGCAAAT | 0.567
24 | GGTACAGGGTCAGCTAGAGGCCAGAGTATGGAAA | 3.29
25 | CATACAGGGTCAGCTAGGCCAGGGTAGGGACGGC | 3.64
26 | CTACCAAGGTGAATAAGGTCGTTGATTACTATTC | 5.52
27 | CCGATTGGGGCATAAGGTTACCATAAGCCAGCCC | 0.31
28 | ATCTCAAGGTAACCAAGTTCAGTGAATGCCGAAC | 5.03
29 | TCATATAGGTAAAACGTGAAAGTCGGTGTGGTAA | 0.783
30 | TGAATGAGGTTATAGATCAGGGAACGTGGCGTCG | 1.06
31 | CAAACTAGGTTAAGGTCAAAGTCGGTTTGTGCCA | 4.8
32 | CAAACTAGGTCAAGGTCAAAGTTGGTTTGTGCCA | 5.16
33 | CTCGAAAGGACGGTTGAGGTGAGTATACGGATAA | -0.266
34 | CGAACTAGGTCAAGGACAGTGACTCTCCGCACGC | 1.19
35 | CGTCCAAGGTCAGAGGTCAGTGAAGAGATGACGG | 5.16
36 | CGTCCAAGGTCAGAGAGGTCAGGGAATGCCGAGT | 7.31
37 | ATCGAAAGGTCGTGGTGAGTATAGAGAAAGGGAA | 3.85
38 | GGAACGAGGGCATTCGAGTTTATAGCATGGCGAT | 5.31
39 | GCTAGCAGGCAATTTGGGTCACTCAATGACGGGC | 0.222
40 | TGTCAAAGTTCAAAGGGAACGTAAGTATCCACAC | 4.92
